Measured values reported in PubChem BioAssay (Tox21).
Results filed as inconclusive are left out. The source made the active and inactive calls. Unless noted, the call rests on the fitted dose curve; in most records, active means well fitted curve in the direction sought with a large enough effect in the repeat runs; inconclusive means weak or mixed curves; inactive means no such curve, though single readings can be large; an effect the other way counts as inactive or inconclusive.

Key:
[1] = qHTS assay to identify small molecule agonists of the TGF-beta/Smad signaling pathway - cell viability counter screen (AID 1346829); further: top concentration of the series differs between compounds; nearly all actives have a fitted effect of over 45% in size
Procedure, shortened: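 CellTiter-Glo luminescence readout; SBE-bla HEK 293T cells, overnight plating, compound 5 hr at 37 C/5% CO2, then bla substrate 2 hr RT, then CellTiter-Glo 30 min RT.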

[2] = qHTS assay to identify small molecule agonists of the TGF-beta/Smad signaling pathway (AID 1346859; active means well fitted activation curve with a large enough effect in the signal ratio in the repeat runs, not every such curve was filed as active; the % refers to the signal ratio; further: series mostly up to about 77 µM)
Procedure, shortened: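 Fluorescence (ex 405 nm; em 460 and 530 nm) was read 2 h after LiveBLAzer FRET substrate at RT. The preceding compound treatment of overnight-plated SBE-bla HEK293T cells lasted 5 h at 37 C.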

[3] = biological target: Thyrotropin-releasing hormone receptor (Homo sapiens) (UniProt P34981); experiment: qHTS assay to identify small molecule antagonists of the thyrotropin-releasing hormone receptor (TRHR) signaling pathway (AID 1346877; active means well fitted inhibition curve with a large enough effect in the repeat runs, not every such curve was filed as active; further: series mostly up to about 51 µM)
Thyrotropin-releasing hormone receptor (Homo sapiens), sequence (P34981 whole entry, looked up): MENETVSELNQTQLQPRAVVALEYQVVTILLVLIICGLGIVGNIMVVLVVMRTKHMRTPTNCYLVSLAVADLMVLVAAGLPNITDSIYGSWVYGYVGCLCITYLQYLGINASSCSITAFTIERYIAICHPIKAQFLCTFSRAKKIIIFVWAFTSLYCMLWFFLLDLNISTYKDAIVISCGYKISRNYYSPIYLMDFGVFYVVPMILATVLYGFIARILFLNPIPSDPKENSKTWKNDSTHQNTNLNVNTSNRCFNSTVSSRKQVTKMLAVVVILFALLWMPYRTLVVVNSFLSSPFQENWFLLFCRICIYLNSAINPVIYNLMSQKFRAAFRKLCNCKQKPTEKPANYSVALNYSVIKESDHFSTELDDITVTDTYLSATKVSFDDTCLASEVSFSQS
Procedure, shortened: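 Cells (TRHR-HEK293) are plated and kept 18 h at 37 °C/5% CO2. A calcium-sensitive dye is added for 2 h, compound follows for 5 min at room temperature, and TRH is then given at 1 nM final.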

[4] = biological target: Thyrotropin-releasing hormone receptor (Homo sapiens) (UniProt P34981); experiment: qHTS assay to identify small molecule agonists of the thyrotropin-releasing hormone receptor (TRHR) signaling pathway (AID 1346891; calls by dose curve; further: series mostly up to about 58 µM)
Procedure, shortened: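 Agonist-mode intracellular calcium readout: kinetic fluorescence over 3 min at 1 s intervals after compound addition to TRHR-HEK293 cells (18 h seeded, 2 h dye-loaded at 37 C). Fifteen concentrations, triplicates.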

[5] = Human pregnane X receptor (PXR) small molecule agonists, qHTS cell viability counter screen (AID 1346977); further: nearly all actives have a fitted effect of over 50% in size
Procedure, shortened: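 Same-well viability read: CellTiter-Fluor added after 23 hr compound exposure, fluorescence measured 1 hr later. Cells were PXR-Luc HepG2 seeded at 2,000/well in 5% charcoal-stripped FBS medium, rested 5 hr before dosing at 37 C.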

[6] = Caspase-3/7 induction in HepG2 cells by small molecules, qHTS assay (AID 1346978); further: nearly all actives have a fitted effect of over 15% in size
Procedure, shortened: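 Caspase-3/7 induction was measured by Caspase-Glo 3/7 luminescence (30 min, room temperature) after a 17 hr compound exposure of wild-type HepG2 cells seeded at 2,000 per well and pre-incubated 5 hr.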

[7] = Caspase-3/7 induction in CHO-K1 cells by small molecules, qHTS cell viability counter screen (AID 1346979); further: nearly all actives have a fitted effect of over 35% in size
Procedure, shortened: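 Cytotoxicity counter screen: CellTiter-Fluor added to compound-treated wild-type CHO-K1 cells at 16 h (37C, 5% CO2), fluorescence measured 1 h later; same wells as caspase-3/7 measurement.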

[8] = Caspase-3/7 induction in CHO-K1 cells by small molecules, qHTS assay (AID 1346980); further: nearly all actives have a fitted effect of over 15% in size
Procedure, shortened: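 Luminescent Caspase-Glo 3/7 read (30min, room temperature) quantified apoptosis induction. Cells were wild-type CHO-K1, treated with compound for 17hr at 37 C and 5% CO2.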

[9] = Caspase-3/7 induction in HepG2 cells by small molecules, qHTS cell viability counter screen (AID 1346981); further: series mostly up to about 92 µM; nearly all actives have a fitted effect of over 30% in size
Procedure, shortened: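 Steps: seed 2,000 HepG2 cells per well; incubate 5 hr at 37 C; pin-add compounds in DMSO; incubate 16 hr; add CellTiter-Fluor; after 1 hr at 37 C and 5% CO2, read fluorescence.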

[10] = biological target: Nuclear receptor subfamily 1 group I member 2 (Homo sapiens) (UniProt O75469); experiment: Human pregnane X receptor (PXR) small molecule agonists, qHTS assay (AID 1346982); further: nearly all actives have a fitted effect of over 35% in size; further: potency means the concentration at half of the fitted maximal effect
Nuclear receptor subfamily 1 group I member 2 (Homo sapiens), sequence (O75469 whole entry, looked up): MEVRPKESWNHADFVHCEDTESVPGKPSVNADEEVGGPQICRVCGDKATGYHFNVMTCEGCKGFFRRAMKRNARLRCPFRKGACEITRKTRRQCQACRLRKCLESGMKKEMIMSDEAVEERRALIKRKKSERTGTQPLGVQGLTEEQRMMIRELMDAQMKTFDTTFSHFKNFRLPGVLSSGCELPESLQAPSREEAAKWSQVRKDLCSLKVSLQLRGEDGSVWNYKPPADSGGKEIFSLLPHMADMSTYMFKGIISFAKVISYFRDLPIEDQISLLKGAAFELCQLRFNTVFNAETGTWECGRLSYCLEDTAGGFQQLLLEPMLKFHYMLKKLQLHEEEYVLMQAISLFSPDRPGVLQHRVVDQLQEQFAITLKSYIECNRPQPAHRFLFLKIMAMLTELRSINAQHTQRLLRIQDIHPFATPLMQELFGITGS
Procedure, shortened: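 Agonist mode qHTS: PXR-Luc HepG2 cells plated 5 hr before DMSO-dissolved compounds were pinned in, cultured 24 hr at 37 C, 5% CO2; ONE-Glo luminescence readout.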

[11] = biological target: Cytochrome P450 2C19 (Homo sapiens) (UniProt P33261); experiment: Cytochrome P450 Family 2 Subfamily C Member 19 (CYP2C19) small molecule antagonists: luciferase reporter qHTS assay (AID 1671197); further: nearly all actives have a fitted effect of over 65% in size; further: potency means the concentration at half of the fitted maximal effect; on activity change, negative = inhibition: series mostly up to about 120 µM
Cytochrome P450 2C19 (Homo sapiens), sequence (P33261 whole entry, looked up): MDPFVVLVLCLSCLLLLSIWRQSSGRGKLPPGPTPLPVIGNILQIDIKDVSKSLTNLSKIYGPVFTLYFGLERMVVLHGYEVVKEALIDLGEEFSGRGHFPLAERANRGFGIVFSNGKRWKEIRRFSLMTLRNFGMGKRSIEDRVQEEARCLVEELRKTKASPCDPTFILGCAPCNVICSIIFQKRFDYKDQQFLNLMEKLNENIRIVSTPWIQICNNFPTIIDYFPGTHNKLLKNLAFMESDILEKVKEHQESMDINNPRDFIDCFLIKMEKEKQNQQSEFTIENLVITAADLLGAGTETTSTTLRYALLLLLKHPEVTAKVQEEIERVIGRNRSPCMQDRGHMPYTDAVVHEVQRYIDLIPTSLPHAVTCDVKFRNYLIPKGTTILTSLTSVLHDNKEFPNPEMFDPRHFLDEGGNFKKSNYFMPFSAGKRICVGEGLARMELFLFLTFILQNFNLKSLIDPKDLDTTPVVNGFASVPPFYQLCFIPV
Procedure, shortened: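 Enzyme-substrate mix with proluciferin substrate (P450-Glo CYP2C19 system) preincubated with compounds 10 min at room temperature; NADPH regeneration solution added, 37C for 1 h; detection reagent stops reaction, luminescence read after 20 min. Ketoconazole positive control.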

[12] = biological target: Cytochrome P450 1A2 (Homo sapiens) (UniProt P05177); experiment: Cytochrome P450 Family 1 Subfamily A Member 2 (CYP1A2) small molecule antagonists: luciferase reporter qHTS assay (AID 1671199); further: nearly all actives have a fitted effect of over 50% in size; further: potency means the concentration at half of the fitted maximal effect; on activity change, negative = inhibition: series mostly up to about 120 µM
Cytochrome P450 1A2 (Homo sapiens), sequence (P05177 whole entry, looked up): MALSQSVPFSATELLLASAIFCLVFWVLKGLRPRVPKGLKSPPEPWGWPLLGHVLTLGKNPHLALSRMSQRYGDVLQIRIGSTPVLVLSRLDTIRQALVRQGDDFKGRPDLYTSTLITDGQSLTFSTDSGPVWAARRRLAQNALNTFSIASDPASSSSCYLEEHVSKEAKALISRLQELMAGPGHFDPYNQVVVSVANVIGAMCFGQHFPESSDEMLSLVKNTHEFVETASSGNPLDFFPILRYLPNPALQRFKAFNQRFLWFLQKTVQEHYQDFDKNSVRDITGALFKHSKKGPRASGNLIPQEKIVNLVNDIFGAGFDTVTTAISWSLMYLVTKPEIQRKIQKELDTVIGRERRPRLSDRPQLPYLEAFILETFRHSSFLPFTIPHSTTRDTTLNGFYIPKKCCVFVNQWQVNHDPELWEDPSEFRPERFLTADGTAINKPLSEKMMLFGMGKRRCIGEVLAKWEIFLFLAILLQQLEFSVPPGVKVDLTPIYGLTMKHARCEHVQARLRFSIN
Procedure, shortened: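 Inhibition of CYP1A2 conversion of proluciferin to luciferin, detected by luminescence. Reaction run 1 h at room temperature with NADPH regeneration after brief compound preincubation.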

[13] = biological target: Voltage-gated inwardly rectifying potassium channel KCNH2 (Homo sapiens) (UniProt Q12809); experiment: Human Ether-a-go-go-Related Gene (hERG) channel small molecule antagonists: fluorescence cell-based qHTS assay (AID 1671200); further: series mostly up to about 77 µM; nearly all actives have a fitted effect of over 50% in size
Voltage-gated inwardly rectifying potassium channel KCNH2 (Homo sapiens), sequence (Q12809 whole entry, looked up): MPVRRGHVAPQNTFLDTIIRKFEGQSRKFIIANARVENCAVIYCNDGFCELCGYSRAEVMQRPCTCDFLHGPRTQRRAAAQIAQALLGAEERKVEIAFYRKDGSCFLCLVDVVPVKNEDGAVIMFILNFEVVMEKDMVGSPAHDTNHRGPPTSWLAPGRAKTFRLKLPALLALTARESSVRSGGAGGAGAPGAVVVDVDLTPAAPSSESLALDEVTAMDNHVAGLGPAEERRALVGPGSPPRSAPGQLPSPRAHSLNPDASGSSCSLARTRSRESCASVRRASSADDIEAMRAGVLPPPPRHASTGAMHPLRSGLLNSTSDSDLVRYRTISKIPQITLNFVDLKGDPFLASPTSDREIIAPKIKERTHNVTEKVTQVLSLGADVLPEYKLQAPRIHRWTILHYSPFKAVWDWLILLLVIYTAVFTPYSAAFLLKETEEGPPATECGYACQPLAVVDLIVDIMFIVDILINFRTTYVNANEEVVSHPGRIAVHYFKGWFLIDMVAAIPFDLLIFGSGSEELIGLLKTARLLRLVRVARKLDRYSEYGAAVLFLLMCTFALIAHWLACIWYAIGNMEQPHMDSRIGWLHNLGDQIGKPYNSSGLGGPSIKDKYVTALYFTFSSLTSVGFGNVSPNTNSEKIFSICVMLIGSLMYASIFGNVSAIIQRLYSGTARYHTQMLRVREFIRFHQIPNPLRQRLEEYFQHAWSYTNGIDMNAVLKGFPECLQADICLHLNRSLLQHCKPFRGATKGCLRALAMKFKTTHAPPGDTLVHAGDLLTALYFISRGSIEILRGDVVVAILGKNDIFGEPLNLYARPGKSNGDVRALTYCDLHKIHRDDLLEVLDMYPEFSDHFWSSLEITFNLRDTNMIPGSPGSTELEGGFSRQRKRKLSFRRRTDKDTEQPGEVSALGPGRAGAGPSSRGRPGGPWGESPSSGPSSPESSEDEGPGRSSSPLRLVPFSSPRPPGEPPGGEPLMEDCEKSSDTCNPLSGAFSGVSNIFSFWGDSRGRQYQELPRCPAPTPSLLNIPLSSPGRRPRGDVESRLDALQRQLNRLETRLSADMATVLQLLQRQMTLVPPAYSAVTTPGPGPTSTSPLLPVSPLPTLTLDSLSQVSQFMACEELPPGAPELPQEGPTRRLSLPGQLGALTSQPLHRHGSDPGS
Procedure, shortened: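 Thallium flux as potassium surrogate: FluxOR II dye loaded 1 h at room temperature into hERG-expressing U2OS cells, then stimulus buffer added after 10 min. Kinetic 480 nm excitation/540 nm emission read, 2 min.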

[14] = biological target: Cytochrome P450 3A4 (Homo sapiens) (UniProt P08684); experiment: Cytochrome P450 Family 3 Subfamily A Member 4 (CYP3A4) small molecule antagonists: luciferase reporter qHTS assay (AID 1671201); further: nearly all actives have a fitted effect of over 50% in size; further: potency means the concentration at half of the fitted maximal effect; on activity change, negative = inhibition: series mostly up to about 120 µM
Cytochrome P450 3A4 (Homo sapiens), sequence (P08684 whole entry, looked up): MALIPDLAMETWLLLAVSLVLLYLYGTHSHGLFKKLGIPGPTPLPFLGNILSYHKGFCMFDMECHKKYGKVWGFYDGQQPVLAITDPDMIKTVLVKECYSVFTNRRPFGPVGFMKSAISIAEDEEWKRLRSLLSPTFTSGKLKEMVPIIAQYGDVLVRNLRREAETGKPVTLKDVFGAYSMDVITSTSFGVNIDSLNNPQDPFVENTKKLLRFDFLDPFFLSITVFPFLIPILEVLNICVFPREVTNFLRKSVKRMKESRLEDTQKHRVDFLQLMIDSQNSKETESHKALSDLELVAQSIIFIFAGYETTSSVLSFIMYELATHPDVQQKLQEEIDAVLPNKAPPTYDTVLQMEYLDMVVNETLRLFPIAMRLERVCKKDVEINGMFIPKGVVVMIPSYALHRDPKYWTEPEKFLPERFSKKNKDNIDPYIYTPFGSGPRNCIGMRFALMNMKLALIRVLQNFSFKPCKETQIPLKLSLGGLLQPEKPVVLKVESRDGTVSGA
Procedure, shortened: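 Recombinant human CYP3A4 converts a proluciferin substrate to luciferin over 1 h at room temperature after NADPH regeneration solution is added (compound preincubated 10 min); detection reagent stops reaction, luminescence read 20 min later as relative units.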

[15] = biological target: Cytochrome P450 2D6 (Homo sapiens) (UniProt P10635); experiment: Cytochrome P450 Family 2 Subfamily D Member 6 (CYP2D6) small molecule antagonists: luciferase reporter qHTS assay (AID 1671196)
Cytochrome P450 2D6 (Homo sapiens), sequence (P10635 whole entry, looked up): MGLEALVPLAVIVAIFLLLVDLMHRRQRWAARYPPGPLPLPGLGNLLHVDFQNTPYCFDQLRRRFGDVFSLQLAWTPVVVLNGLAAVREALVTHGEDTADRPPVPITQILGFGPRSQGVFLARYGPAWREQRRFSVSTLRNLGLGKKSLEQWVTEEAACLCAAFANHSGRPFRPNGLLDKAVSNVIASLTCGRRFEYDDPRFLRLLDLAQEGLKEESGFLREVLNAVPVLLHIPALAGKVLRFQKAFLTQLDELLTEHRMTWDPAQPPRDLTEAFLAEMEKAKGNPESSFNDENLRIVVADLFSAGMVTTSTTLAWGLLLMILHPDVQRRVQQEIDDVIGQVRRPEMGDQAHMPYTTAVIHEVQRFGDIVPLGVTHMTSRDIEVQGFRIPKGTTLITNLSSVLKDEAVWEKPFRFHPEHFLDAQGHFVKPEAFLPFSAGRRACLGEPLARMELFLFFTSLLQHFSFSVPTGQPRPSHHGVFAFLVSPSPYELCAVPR
Procedure, shortened: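 P450-Glo format: CYP2D6 converts a proluciferin substrate to luciferin in an NADPH-driven reaction lasting 1 h at room temperature. Light output, proportional to CYP2D6 activity, reflects interference by test chemicals.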

[16] = biological target: Cytochrome P450 2C9 (Homo sapiens) (UniProt P11712); experiment: Cytochrome P450 Family 2 Subfamily C Member 9 (CYP2C9) small molecule antagonists: luciferase reporter qHTS assay (AID 1671198); further: nearly all actives have a fitted effect of over 50% in size; further: potency means the concentration at half of the fitted maximal effect; on activity change, negative = inhibition: series mostly up to about 120 µM
Cytochrome P450 2C9 (Homo sapiens), sequence (P11712 whole entry, looked up): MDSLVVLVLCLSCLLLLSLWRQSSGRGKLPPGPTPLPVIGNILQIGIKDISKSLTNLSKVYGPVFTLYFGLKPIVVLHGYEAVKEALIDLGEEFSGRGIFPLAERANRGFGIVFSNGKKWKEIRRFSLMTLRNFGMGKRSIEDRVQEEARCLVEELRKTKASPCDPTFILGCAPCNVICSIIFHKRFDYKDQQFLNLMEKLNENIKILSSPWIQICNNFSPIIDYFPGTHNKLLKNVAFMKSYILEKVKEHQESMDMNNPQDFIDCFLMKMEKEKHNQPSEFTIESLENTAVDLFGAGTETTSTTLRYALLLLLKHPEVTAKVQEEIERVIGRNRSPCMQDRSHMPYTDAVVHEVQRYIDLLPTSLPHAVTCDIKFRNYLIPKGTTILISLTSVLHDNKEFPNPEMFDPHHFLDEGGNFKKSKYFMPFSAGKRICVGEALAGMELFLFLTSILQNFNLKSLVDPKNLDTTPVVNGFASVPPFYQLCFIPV
Procedure, shortened: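 Enzyme-substrate mix preincubated with compound 10 min at room temperature; reaction started with NADPH regeneration solution, 1 h 37C. Luminescent luciferin product read after 20 min detection reagent.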

[17] = biological target: Nuclear receptor subfamily 1 group I member 2 (Rattus norvegicus) (UniProt Q9R1A7); experiment: Rat pregnane X receptor (rPXR) activation by small molecules, qHTS assay (AID 1346983); conditions: rPXR luciferase reporter cells, One-Glo luminescence, 24 h; hits give high values; further: nearly all actives have a fitted effect of over 20% in size
Nuclear receptor subfamily 1 group I member 2 (Rattus norvegicus), sequence (Q9R1A7 whole entry, looked up): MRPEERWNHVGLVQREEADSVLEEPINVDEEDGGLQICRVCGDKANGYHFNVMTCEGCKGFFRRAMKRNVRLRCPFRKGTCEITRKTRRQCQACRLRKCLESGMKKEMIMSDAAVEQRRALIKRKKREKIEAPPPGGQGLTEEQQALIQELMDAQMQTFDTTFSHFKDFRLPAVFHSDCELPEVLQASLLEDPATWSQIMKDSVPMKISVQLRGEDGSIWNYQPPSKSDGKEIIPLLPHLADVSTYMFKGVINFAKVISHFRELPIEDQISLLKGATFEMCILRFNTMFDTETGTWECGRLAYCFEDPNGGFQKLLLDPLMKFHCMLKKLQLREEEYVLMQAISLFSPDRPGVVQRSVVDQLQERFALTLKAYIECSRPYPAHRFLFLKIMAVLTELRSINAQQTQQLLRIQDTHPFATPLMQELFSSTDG
Procedure, shortened: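 Luminescent readout (One-Glo luciferase, 30 min room temperature) followed 24 hr compound treatment at 37 C of rPXR cells plated 2,000 per well and preincubated 5hr; qHTS format with compounds delivered in DMSO.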
On the % scale 0 is the no-effect control and ±100 the full control effect.

CCO[Si](CC)(OCC)OCC
inactive: outcome [1] | outcome [2] | outcome [3] | outcome [4] | outcome [5] | outcome [6] | Potency [7] | outcome [8] | outcome [9] | Potency [11] | Potency [12] | Potency [13]
active: Potency [10] 15.4 µM | Potency [14] 7.1 µM

CO[Si](CCCn1c(=O)n(CCC[Si](OC)(OC)OC)c(=O)n(CCC[Si](OC)(OC)OC)c1=O)(OC)OC
inactive: outcome [1] | outcome [2] | outcome [3] | outcome [4] | outcome [5] | outcome [6] | Potency [7] | outcome [8] | outcome [9] | Potency [10] | Potency [15] | Potency [11] | Potency [16] | Potency [13]
active: Potency [14] 17.7 µM

CCn1cc(C(=O)O)c(=O)c2cnc(N3CCCC3)nc21
inactive: activity change, negative = cytotoxicity [1] 3.95% [at 6.97 µM] | activation [2] -0.108% [at 6.97 µM] | activity, negative = inhibition [3] 1.25% [at 4.65 µM] | activation [4] -0.507% [at 5.23 µM] | activity change, negative = cytotoxicity [5] -1.63% [at 8.39 µM] | caspase activation [6] 1.75% [at 8.39 µM] | activity change, negative = cytotoxicity [7] 1.69% [at 8.39 µM] | caspase-3/7 activation [8] 1.6% [at 8.39 µM] | activity change, negative = cytotoxicity [9] -1.49% [at 8.39 µM] | max activation [17] -0.363% | activity change, negative = inhibition [15] -1.62% [at 10.5 µM] | activity change, negative = inhibition [11] -11.6% [at 10.5 µM] | activity change, negative = inhibition [13] -5.15% [at 6.97 µM]

O=C(O)CNC(=O)CNC(=O)CNC(=O)CSC(=O)c1ccccc1
inactive: outcome [1] | outcome [2] | outcome [3] | outcome [4] | outcome [5] | outcome [6] | outcome [8] | outcome [9] | Potency [10] | Potency [15] | Potency [11] | Potency [16] | Potency [12] | Potency [13] | Potency [14]

OC[C@@H](O)C(O)[C@@H](O)CO (stereo partly specified)
active: Potency [11] 40.4 µM
inactive: outcome [1] | outcome [2] | outcome [3] | outcome [4] | outcome [5] | outcome [6] | Potency [7] | outcome [8] | outcome [9] | Potency [10] | Potency [15] | Potency [12] | Potency [13]

C/C=C(\C)C(=O)OCCc1ccccc1
active: Potency [11] 39.9 µM | Potency [12] 39.9 µM
inactive: outcome [1] | outcome [2] | outcome [3] | outcome [4] | outcome [5] | outcome [6] | Potency [7] | outcome [8] | outcome [9] | Potency [10] | Potency [15] | Potency [13] | Potency [14]

COc1cc(OC)nc(O[C@H](C(=O)O)C(OC)(c2ccccc2)c2ccccc2)n1
inactive: outcome [1] | outcome [2] | outcome [3] | outcome [4] | outcome [5] | outcome [6] | Potency [7] | outcome [8] | outcome [9] | Potency [10] | Potency [15] | Potency [11] | Potency [12] | Potency [13] | Potency [14]

COC(=O)CCCCC(CCSS/C(CCO)=C(\C)N(C=O)Cc1cnc(C)nc1N)SC(C)=O (stereo unspecified)
inactive: outcome [1] | outcome [2] | outcome [3] | outcome [4] | outcome [5] | outcome [6] | Potency [7] | outcome [8] | outcome [9] | Potency [10] | Potency [15] | Potency [16] | Potency [13]

CC(O)CC(C)O (stereo unspecified)
inactive: outcome [1] | outcome [2] | outcome [3] | outcome [4] | outcome [5] | outcome [6] | Potency [7] | outcome [8] | outcome [9] | Potency [10] | Potency [15] | Potency [11] | Potency [16] | Potency [13] | Potency [14]

Cc1cc(C)c(C(=O)O)c(C)c1
inactive: outcome [1] | outcome [2] | outcome [3] | outcome [4] | outcome [5] | outcome [6] | Potency [7] | outcome [8] | outcome [9] | Potency [10] | Potency [15] | Potency [11] | Potency [16] | Potency [13] | Potency [14]

O=C(CCCCC(=O)Nc1c(I)cc(I)c(C(=O)O)c1I)Nc1c(I)cc(I)c(C(=O)O)c1I
inactive: outcome [1] | outcome [2] | outcome [3] | outcome [4] | outcome [5] | outcome [6] | outcome [8] | outcome [9] | Potency [10] | Potency [15] | Potency [11] | Potency [16] | Potency [12] | Potency [13] | Potency [14]

C=CCCCCCCCCC(=O)OCCCC
active: Potency [11] 56.4 µM
inactive: outcome [1] | outcome [2] | outcome [3] | outcome [4] | outcome [5] | outcome [6] | Potency [7] | outcome [8] | Potency [10] | Potency [15] | Potency [13] | Potency [14]

CCCCCCCCCCCCCBr
active: Potency [11] 70.8 µM
inactive: outcome [1] | outcome [2] | outcome [3] | outcome [4] | outcome [5] | outcome [6] | Potency [7] | outcome [8] | outcome [9] | Potency [10] | Potency [15] | Potency [16] | Potency [13]

CC(=O)CCC1=C(C)CCCC1(C)C
inactive: outcome [1] | outcome [2] | outcome [3] | outcome [4] | outcome [5] | outcome [6] | Potency [7] | outcome [8] | Potency [10] | Potency [15] | Potency [13]
active: Potency [11] 35.6 µM | Potency [16] 31.7 µM | Potency [12] 39.9 µM | Potency [14] 10 µM

CN1CCOC(c2ccccc2)c2ccccc2C1 (stereo unspecified)
inactive: outcome [1] | outcome [2] | outcome [3] | outcome [4] | outcome [5] | outcome [6] | Potency [7] | outcome [8] | outcome [9] | max activation [17] -1.81% | Potency [13]

CC(=O)CCc1ccc(OC(C)=O)cc1
inactive: outcome [1] | outcome [2] | outcome [3] | outcome [4] | outcome [5] | outcome [6] | Potency [7] | outcome [8] | outcome [9] | Potency [10] | Potency [15] | Potency [13] | Potency [14]
active: Potency [12] 31.7 µM
